According to PubChem BioAssay (NCI):
The panel holds about 83,000 compounds, 20% with a hit somewhere; the sample as a whole holds those more often.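 Growth was measured after 48 h exposure to one concentration of compound in 96-well plates. Values under 10 count as active.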 A number with no mark means an inactive call. Calls of active or inactive are those of the source.

tested on: HCC-2998 colon; test: NCI-60 one-dose screen, 48 h (100 = growth as untreated, 0 = no growth, -100 = all killed); conditions: 10 µM

SMILES | growth
CC1=CC(C)(C)NC(=S)N1c1ccc(S(=O)(=O)O)c2cccc(S(=O)(=O)O)c12 | 108%
c1ccc2c(N3CCCCC3)ncnc2c1 | 81.1%
O=[N+]([O-])c1ccc(Sc2ccncn2)c([N+](=O)[O-])c1 | 90.5%
CC1OC(Oc2c(-c3ccc(O)c(O)c3)oc3cc(O)cc(O)c3c2=O)C(O)C(O)C1O (configuration not stated) | 110%
O=[N+]([O-])c1ccc(Cl)c(S(=O)(=O)O)c1 | 102%
NC(C(=O)O)c1ccc([N+](=O)[O-])cc1 (configuration not stated) | 111%
C1CNC(C2=NCCN2)=N1 | 92.3%
CN(C)C(C)(C)CC(C)(C)C | 109%
Cc1ccc(CCCC(=O)O)c(C)c1 | 118%
CCCCC1(CC)COC(CCC)OC1 (configuration not stated) | 98.1%
COc1cc2c3cc1Oc1c(OC)c(OC)cc4c1C(Cc1ccc(O)c(c1)Oc1ccc(cc1)CC3N(C)CC2)N(C)CC4 (configuration not stated) | -72.7% (active)
COS(=O)(=O)c1ccc(Br)cc1 | 99.8%
Cc1cc(OCCO)cc(C)c1Cl | 102%
Cc1cc(O)ccc1O | 121%

tested on: KM12 colon; test: as above; conditions: 10 µM

SMILES | growth [%]
CCCCOC(OCCCC)c1ccccc1 | 110
O=C(O)c1cccc([N+](=O)[O-])c1O | 110
O=C1c2ccccc2C(=O)N1OCc1ccccc1 | 105
C[C@@H](c1ccccc1)[C@@H](C(=O)O)c1ccccc1 | 109
CC(=O)OC(OC(C)=O)C1CCCO1 (configuration not stated) | 101
c1ccc2c(N3CCCCC3)ncnc2c1 | 103
S=c1nn[nH]c2ccccc12 | 101
O=[N+]([O-])c1ccc(Sc2ccncn2)c([N+](=O)[O-])c1 | 76.2
O=c1[nH]c(O)c(/C=C2/C=Nc3ccccc32)[nH]1 | 88.4
CC1OC(Oc2c(-c3ccc(O)c(O)c3)oc3cc(O)cc(O)c3c2=O)C(O)C(O)C1O (configuration not stated) | 102
Cc1ccc(O)c(C(=O)c2ccccc2)c1 | 106
OCC1OC(OC2C(O)C(CO)OC2(CO)OC2OC(CO)C(O)C(O)C2O)C(O)C(O)C1O (configuration not stated) | 109
C[N+](C)(C)C(=O)c1ccccc1 | 112
O=[N+]([O-])c1ccc(Cl)c(S(=O)(=O)O)c1 | 105
Cc1cc2ccccc2c(O)c1C#N | 105
COc1ncnc2c1cnn2C | 103
NC(C(=O)O)c1ccc([N+](=O)[O-])cc1 (configuration not stated) | 99.4
CC(O)COc1ccc(-c2ccccc2)cc1 (configuration not stated) | 105
C1CNC(C2=NCCN2)=N1 | 95.4

SMILES | growth [%]
CN(C)C(C)(C)CC(C)(C)C | 93.6
O=[N+]([O-])c1ccc(S(=O)(=O)NN=C2CCCCC2)cc1 | 110
C[C@]12CC[C@@H]3c4ccc(OCC(=O)O)cc4CC[C@H]3[C@@H]1CCC2=O | 105
Nc1ncnc2[nH]ncc12 | 18
CCCNc1ccc(C2=NCCCN2)cc1 | 94.5
O=C(N/N=C/c1ccccc1O)Nc1nn[nH]n1 | 114
Cc1ccc(CCCC(=O)O)c(C)c1 | 107
CC(=O)c1cc2c(cc1F)C(C)(C)CCC2(C)C | 107
CN(c1ccccc1)c1ncnc2c1ncn2C | 108
CCCCC1(CC)COC(CCC)OC1 (configuration not stated) | 104
COc1cc2c3cc1Oc1c(OC)c(OC)cc4c1C(Cc1ccc(O)c(c1)Oc1ccc(cc1)CC3N(C)CC2)N(C)CC4 (configuration not stated) | 12.9
CCC(C#N)(CC)c1ccccc1 | 106
FC(F)(F)c1ccc2c(c1)N(CCCN1CCN(C3CC3)CC1)c1ccccc1S2 | 59.6
CC1NC(=O)NC1CCCCCC(=O)O (configuration not stated) | 98.7
COS(=O)(=O)c1ccc(Br)cc1 | 91.7
O=[N+]([O-])c1cccc(N=Nc2ccc(O)cc2O)c1 | 90.9
Cc1cc(OCCO)cc(C)c1Cl | 107
Cc1cc(O)ccc1O | 105
CCOc1ccc(Br)cc1/C=N\N=C\c1cc(Br)ccc1OCC | 94.2
